Screening data: PubChem BioAssay, National Center for Advancing Translational Sciences (NCATS)
Most compounds without a hit are left out; they make up all but 2.7% or so of the library.
KDM5B inh: inhibitors of human KDM5B histone demethylase | Potency, µM (highest dose often 57.7 µM), usual class: inhibitors | 220,000 compounds, 2.6% hits | KDM5B demethylase, FDH-coupled NADH fluorescence (FDH is formaldehyde dehydrogenase) | Q9UGL1; active means well fitted inhibition curve with a large enough effect; inconclusive means small, poorly fitted or top-dose-only effect; inactive means no such curve, though single readings can be large or run the other way; further: nearly all actives have a fitted effect of over 70% in size
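Compound dilutions met 200 nM (final) KDM5BΔAP for 10 min at room temperature before substrate addition. The substrate mix held 12.5 µM H3K4me3 with cofactors 25 µM α-ketoglutarate and 50 µM Fe²⁺. NADH signal gain over 30 min defined activity.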
IP6K1 inhibitor: inhibitors of human IP6K1 | AID 1645851 | activity change, % (series mostly up to about 58 µM) | Q92551 | IP6K1 kinase, ADP-Glo luminescence, 2 h; active compounds read low | 140,000 compounds, 0.81% hits; in the data active means activity change below about -25%
Target sequence (Q92551 whole entry, looked up): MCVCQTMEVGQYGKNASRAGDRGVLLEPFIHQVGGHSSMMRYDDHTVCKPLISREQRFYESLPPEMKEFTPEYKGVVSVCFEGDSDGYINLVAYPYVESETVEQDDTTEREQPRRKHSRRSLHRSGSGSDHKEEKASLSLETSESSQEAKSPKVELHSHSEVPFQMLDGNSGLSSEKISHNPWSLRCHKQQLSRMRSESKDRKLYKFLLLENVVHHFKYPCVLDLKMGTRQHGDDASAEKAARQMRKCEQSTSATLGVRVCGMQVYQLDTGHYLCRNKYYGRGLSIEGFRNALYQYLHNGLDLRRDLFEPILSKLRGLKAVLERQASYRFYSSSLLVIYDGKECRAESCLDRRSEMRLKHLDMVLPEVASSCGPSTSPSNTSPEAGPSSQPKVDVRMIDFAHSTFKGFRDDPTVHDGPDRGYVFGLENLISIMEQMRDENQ
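ADP-Glo luminescence measures ADP made by human IP6K1 during a 2 h RT reaction with ATP/IP6 (mix at 1.3 mM/130 uM); top library doses 57.5 and 19.1 uM final.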
Large screens that a line does not name were inactive; ! = a repeat was not active.

N#Cc1nc(C2CC2)oc1N1CCN(C(=O)NCC2CC2)CC1	none (no result: IP6K1 inhibitor)
COc1ccc(C(=O)NC2CCN(Cc3cccc(-c4cccc(C)c4)c3)CC2)cc1	none (no result: KDM5B inh)
CCc1noc(-c2ccn3c(CNC(=O)Cc4c[nH]c5ccccc45)nnc3c2)n1	KDM5B inh inconclusive
CCOC(=O)COc1ccc2c(=O)c(-c3ccc(Br)cc3)c(C(F)(F)F)oc2c1	none (no result: IP6K1 inhibitor)
Cc1nnc(-c2cc(Nc3cccc(N(C)C)c3)ccn2)n1Cc1ccccc1	KDM5B inh 32µM
COc1ccc(-c2ccc3c(c2)C(=O)N2CC[C@H](NC(=O)COCC(=O)O)[C@H]2C(=O)N3)cc1	KDM5B inh 20µM
c1cc(-c2cc(-c3ccncc3)c3cncn3c2)c2[nH]ccc2c1	none
O=C(CCCc1ccccc1)NCc1nnc2cc(-c3nc(C4CC4)no3)ccn12	KDM5B inh 28.2µM
Fc1ccc2cnc(N3CCC(N[C@H]4C[C@@H]5OCC[C@H]45)CC3)nc2c1	KDM5B inh 25µM
O=C(Cn1c(=O)[nH]c2c(-c3ccccc3)c[nH]c2c1=O)NCc1ccc(F)cc1	none (no result: IP6K1 inhibitor)
Cc1ncccc1C(=O)N1CC[C@@H]2COCCN(Cc3ccncc3)[C@@H]2C1	KDM5B inh inconclusive
O=C(CC[C@@H]1CNC(=O)[C@@H]2C[C@H](NCc3ccccn3)CN12)NCc1ccccc1	KDM5B inh 25µM
CC(C)(C)OC(=O)N1CC(Nc2cccc(Oc3ccccc3)c2)C1	KDM5B inh inconclusive
O=C(c1ccc(F)c(F)c1)N1C[C@@H](CO)[C@H](c2nc(C3CC3)no2)C1	none
c1ccc(SCc2nc(-c3ccc(C4CCCCC4)cc3)cs2)cc1	none (no result: IP6K1 inhibitor)
CS(=O)(=O)N1C[C@H]2CCN(C(=O)c3cccc4[nH]ccc34)C[C@H]21	KDM5B inh 18µM
O=C(NCc1ccccc1)c1nc2sccn2c1-c1ccncc1	none (no result: KDM5B inh)
COc1ccccc1-c1nc(C(=O)NCc2ccc(F)cc2)n2ccccc12	KDM5B inh 79µM
Cc1nn(Cc2ccccc2)c(C)c1[C@@H]1C=C[C@@H](NC(=O)c2ccco2)C1	KDM5B inh inconclusive
O=C(NCc1ccccn1)C1CCCN(c2nc3ncccc3o2)C1 (stereo unspecified)	KDM5B inh 35µM
CS(=O)(=O)N1C[C@H]2CCN(C(=O)c3ccc4[nH]ccc4c3)C[C@H]21	none
COc1ccc(-c2ccnc(N[C@H]3CO[C@H]4[C@@H]3OC[C@@H]4NC(=O)N3CCOCC3)n2)cc1	KDM5B inh inconclusive
COc1cc(C(C)NCc2csc(C(C)C)n2)ccc1OCCO (stereo unspecified)	none (no result: IP6K1 inhibitor)
Cc1cc(C)n2nc(C)c(C(=O)N3CCCC(c4cccc(C(=O)O)c4)C3)c2n1 (stereo unspecified)	KDM5B inh 32µM
COc1ccccc1-c1[nH]nc2ncc(-c3ccccc3F)nc12	KDM5B inh 35µM
Cc1ccc(Nc2ccnc(N3CCCN(C(=O)C4CCCC4)C3)n2)cc1	none (no result: KDM5B inh)
COc1ccc(-c2nc(N3CCOC[C@H]3C)cc3c2CN(C(C)C)C3=O)cc1	none
Clc1cccc(-n2nnnc2-c2ccccc2)c1	none (no result: IP6K1 inhibitor)
COc1cccc([S+](=O)([O-])N2CCC(c3nnc4n3C(C(=O)O)CC4)CC2)c1 (stereo unspecified)	KDM5B inh 79µM
COCCOCC1(CNC(=O)c2cc(C)nn2C)C[C@@H](O)[C@@H](O)C1 (stereo partly specified)	KDM5B inh inconclusive
O=C(NCNC(=O)Nc1ccccc1)Nc1ccccc1	none (no result: IP6K1 inhibitor)
Cc1ccc(C(=O)c2ccccc2C(=O)OCc2ccc(Cl)cc2Cl)cc1	none (no result: IP6K1 inhibitor)
O=C1Nc2ccc(-c3ccc(Cl)cc3)cc2C(=O)N2CCN(C(=O)C3CCCCC3)C[C@H]12	KDM5B inh 25µM
Cc1ccc(C(=O)N2CCC(N3CC4(CCCC4)C3c3ccccc3)CC2)s1 (stereo unspecified)	none (no result: KDM5B inh)
COc1ccc(C)cc1NC(=O)N1CCN(C)C2(CCC(=O)N(C)CC2)C1 (stereo unspecified)	none
CS(=O)(=O)N(Cc1cccnc1)C1CN(C(=O)c2ccc3cc[nH]c3c2)C1	KDM5B inh 32µM
C=CCO[C@@H]1CCN2C(=O)c3cc(-c4ccc(OC)cc4)ccc3NC(=O)[C@H]12	KDM5B inh 35.5µM
CC1=C[C@@H](CN(C)CCO)[C@H](C(C)C)C[C@H]1Cc1nnc(-c2ccc(N(C)C)cc2)o1	KDM5B inh inconclusive
CNc1nc(-c2ccc(N(C)S(C)(=O)=O)cc2)cs1	none (no result: IP6K1 inhibitor)
COc1ccccc1-c1[nH]nc2ncc(-c3cnn(C)c3)nc12	KDM5B inh inconclusive
COc1ccccc1Nc1ncc2c(n1)CN(C(=O)Cc1ccc3c(c1)OCO3)CCN2	KDM5B inh inconclusive
CC(=O)c1ccc(NC(=O)CSc2nc(=O)[nH]nc2C)cc1	none (no result: IP6K1 inhibitor)
Cc1noc(C)c1-c1cc(-c2cccc(N3CCOCC3)c2)cn2cncc12	KDM5B inh 35µM
CCOC(=O)[C@@H]1[C@@H](O)C(=O)N(Cc2ccccc2)C12CCN(C(=O)OCC(C)(C)C)CC2	none (no result: KDM5B inh)
Cc1cccc(-c2ccc3c(c2)C(=O)N2CC[C@H](NC(=O)COCC(=O)O)[C@H]2C(=O)N3)c1C	KDM5B inh inconclusive
CC(C)(C)C(=O)N1CCN(c2nc3ncccc3o2)CC1	KDM5B inh inconclusive
CCOCC(=O)N1CCC(O)(c2ccccc2)[C@H](N2CCCC2)C1 (stereo partly specified)	KDM5B inh 10µM
Cc1ccc(Nc2nc(-c3cnc(N4CCOCC4)nc3C)cc(=O)[nH]2)cc1	none (no result: IP6K1 inhibitor)
c1cc2c(cc1N1CCC(N[C@H]3C[C@@H]4OCC[C@H]34)CC1)CCC2	none
